According to PubChem BioAssay AID1527 (The Scripps Research Institute Molecular Screening Center, 2009):
Out of some 290,000 compounds screened, about 2,600 (0.9%) were called active. The entries come from a sample that favours actives as a whole. Unmarked numbers belong to inactive results.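 How the source made its calls: active means inhibition above the mean of all tested compounds plus 3 SD, cutoff set per screening run (cut at about 7.5% in these data); inactive means the rest.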

tested on: VIM-2 metallo-beta-lactamase (Pseudomonas aeruginosa); test: VIM-2 metallo-beta-lactamase inhibitors, primary screen, biochemical, epi-absorbance readout, Pseudomonas aeruginosa enzyme (AID 1527); conditions: purified VIM-2, nitrocefin hydrolysis, epi-absorbance fluorescence; at 5.6 µM; stronger effect = higher value;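 further: red hydrolysis product quenches plate fluorescence so inhibitors raise well fluorescence; 0% = enzyme with DMSO and 100% = DMSO without enzyme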

| Structure (SMILES) | inhibition |
| --- | --- |
| CCOC(=O)C1(CCc2ccccc2)CCN(Cc2ccco2)CC1 | -1.92% |
| COc1ccc(-n2c(-c3ccccc3)nc3ccccc3c2=O)cc1 | -3.17% |
| Fc1ccc(N2CCN(Cc3ccc4c(c3)OCO4)CC2)cc1 | -2.76% |
| Cc1cc(OCc2cc(C(=O)O)oc2C)c2c3c(c(=O)oc2c1)CCCC3 | 56.6% (active) |
| COCCNC(=O)CN1C2CCC1CC(O)(c1cccnc1)C2 (stereo not given) | -2.88% |
| O=C(N/N=C/c1c(O)n(C2CC2)c(=S)[nH]c1=O)c1ccccc1Cl | -1.56% |
| COc1cc2nc(N3CCN(C(=O)[C@@H]4CCCO4)CC3)nc(N)c2cc1OC | -2.29% |
| O=C(Cc1ccccc1[N+](=O)[O-])N1CCN(Cc2ccc3c(c2)OCO3)CC1 | 1.82% |
| Cc1cc2ccccn2c1C(C[N+](=O)[O-])c1c(F)cccc1Cl (stereo not given) | 0.92% |
| CCN1CCN(C(=O)Cc2coc3cc(C)cc(C)c23)CC1 | -5.4% |
| CN(C)CC1CCCCC1OC(=O)c1ccc(Cl)c(Cl)c1 (stereo not given) | 0.42% |
| Cc1cc(=O)oc2c(C)c(OCC(=O)N3CCN(Cc4ccc5c(c4)OCO5)CC3)ccc12 | 41.5% (active) |
| COC(=O)COc1cc(C)cc2oc(=O)c3c(c12)CCCC3 | 8.38% (active) |
| CC(=O)c1c(C)n(C(C)C)c2ccc(O)cc12 | -2.19% |
| CNC(=O)O/N=C(\N)Cc1csc2ccc(Cl)cc12 | -0.28% |
